# Test results from PubChem BioAssay (NCI).
# Compounds without any hit were thinned out: in the full panel of roughly 83,000, 20% have a hit.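 Step 1: grow cells in 96-well plates. Step 2: add test compound at a single concentration. Step 3: incubate 48 h. Step 4: record percent growth.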 Unmarked numbers belong to inactive results. Active and inactive are the calls of the source. How the source made its calls: active means growth percent below 10; inactive means the rest.
# Legend:
# Assay in all cases: NCI-60 one-dose screen, 48 h (100 = growth as untreated, 0 = no growth, -100 = all killed)
# Settings in all cases: 10 µM unless noted
# [1] = tested on: SK-MEL-2 melanoma
# [2] = tested on: EKVX NSCLC
# [3] = tested on: SN12C renal
# [4] = tested on: UO-31 renal
# [5] = tested on: TK-10 renal
# [6] = tested on: CAKI-1 renal
# [7] = tested on: A498 renal
# [8] = tested on: CCRF-CEM leukemia
# [9] = tested on: MOLT-4 leukemia
# [10] = tested on: ACHN renal
Compound,growth [1],growth [2],growth [3],growth [4],growth [5],growth [6],growth [7],growth [8],growth [9],growth [10] [%]
COC(=O)CC[C@@H]1O[C@@H](c2cccc(C(F)(F)F)c2)[C@@H](O)[C@H]1O,103%,97.7%,106%,92.9%,98.9%,94%,106%,109%,104%,
O=S(=O)(Nc1cc(Cl)ccc1Cl)c1ccc(-c2cnc(C3CC3)o2)cc1,39%,58.7%,60.3%,49.6%,60%,33.5%,-7.01% (active),20%,44.1%,
COc1ccc(NC(=O)c2sc3nc(C)c(C(=O)/C=C/c4ccccc4)cc3c2N)cc1,88.7%,87.1%,17.6%,17.7%,80.5%,29%,21%,3.56% (active),27.6%,
Oc1c(I)cc(I)cc1CNCc1ccccn1,35.7%,25.9%,38.4%,5.01% (active),23.4%,15.4%,62.4%,23.6%,16.2%,
CC1=NC2=Nn3c(c4cnn(-c5ccccc5)c4n/c3=N\N)NN2C(c2ccccc2)=C1,101%,80.7%,-63.4% (active),70.3%,109%,76.5%,91%,101%,103%,
CN(c1cc2ncc(=O)[nH]c2cc1NC(N)=NCc1ccc(Cl)cc1)C1CCCCC1,92.7%,82.6%,67.9%,91%,85.2%,98.5%,80.5%,21.9%,35.5%,
COc1ccc(CN2c3ccccc3Sc3ccccc32)cc1F,39.8%,34.4%,45.2%,45.6%,47.4%,54.4%,-1.48% (active),22.1%,27.3%,41.8
OB1OCc2cc(/C=C/c3cccc(C(F)(F)F)c3)ccc21,60.2%,26.5%,15.2%,-28.6% (active),-19.3% (active),-46% (active),6.25% (active),7.57% (active),-3.42% (active),
CCC(=C(c1ccc(OCCN2CCCCC2)cc1)c1ccc(OCCN2CCCCC2)cc1)c1ccc(Cl)cc1,-76.1% (active),-82.1% (active),-94.9% (active),-94.5% (active),-84.7% (active),-95.6% (active),-81.4% (active),-74.4% (active),-68.2% (active),
O=S(=O)(c1ccccc1)n1cc2c(c1)-c1nc(Nc3ncccn3)sc1CC2,65.2%,72.4%,57.2%,41.3%,64.3%,66.8%,43.7%,73.1%,83.7%,
COc1cc2cc(NCc3cccc(Cl)c3)nc(C)c2cc1OC,38.6%,60%,44.6%,36%,45.9%,52%,7.63% (active),27.5%,,
CCCC/C=C/[C@@H]1C[C@H]1CCO,98.7%,101%,94.3%,87%,96.4%,98.9%,102%,101%,103%,
O=C(O)c1cn(C2CC2)c2cc(N3CCN(Cc4ccc5ccccc5c4O)CC3)c(F)cc2c1=O,76.3%,66.7%,32.5%,42.2%,67.7%,15.2%,-7.61% (active),68.2%,39%,
O=C1C(Cl)=C(NCCCCCCNC2=C(Cl)C(=O)c3ccccc3C2=O)C(=O)c2ccccc21,84.5%,91.9%,83.6%,83.9%,109%,97.8%,72.9%,97.3%,82.4%,
CCCCNC(=O)Oc1ccc(/C(=C(/C)Cc2ccc(OC)cc2)c2ccc(OCCN(CC)CC)cc2)cc1,102%,83.9%,83.8%,58.4%,79.7%,89.9%,102%,49.3%,48.3%,
COCCn1cc(-c2nc(-c3cc4cccnc4[nH]3)cs2)c2cc(OC)ccc21,37.8%,16.9%,48.5%,10.9%,-4.75% (active),34.4%,-0.329% (active),12.4%,26.6%,
CSc1nc2ccccc2cc1/C=[N+](\[O-])c1ccccc1,95.5%,79.5%,45.2%,42.8%,98%,80.8%,102%,10.5%,22%,
N#C/C(=C\c1c(-c2ccccc2)[nH]c2ccccc12)C(N)=O,111%,83.7%,94.2%,93.4%,124%,63.2%,73.7%,66.1%,61.6%,
O=S(=O)(NCCCNc1nccc(-c2c(-c3ccc(F)c(O)c3)nc3sccn23)n1)c1ccccc1,24.9%,106%,59%,31.1%,120%,55.9%,104%,38.2%,50.9%,52.3
COc1ccccc1CNc1c2ccccc2nc2ccccc12,73.5%,65.7%,34.7%,33.7%,55.5%,45.7%,13.3%,37.5%,,
CC(C)C1=NOC(=O)C1=Cc1cn(-c2ccccc2)nc1-c1ccc(F)cc1,94.6%,97.2%,62.8%,74.2%,75.2%,62.2%,82.2%,10.7%,,
Cc1ccc(-c2nc(N3CCCNCC3)c3oc(-c4ccc(C)cc4)nc3n2)cc1,105%,116%,59.1%,62.6%,-1.53% (active),108%,101%,-72.1% (active),-66% (active),
COc1ccc(/C=C(\C#N)n2nnc3ccc(Cl)cc32)cc1,62.9%,90%,52.4%,50.2%,77.6%,46.3%,79.7%,45.5%,83.7%,
CC(=O)n1nc(C(=O)OC(C)(C)c2ccccc2)c2ccccc21,105%,100%,86.9%,93.2%,101%,84.5%,96.8%,83.1%,96.9%,
CCCCC1=C(P(=O)(O)O)N[C@H](C(=O)O)CS1,103%,90.5%,88.2%,73.5%,94.8%,94.1%,100%,96.8%,102%,
O=C(Nc1cccc(-c2ccc(Cl)c(C(F)(F)F)c2)c1)C1CCN(Cc2cccc3cccnc23)CC1,31.6%,34.6%,4.06% (active),2.47% (active),80.6%,-52.5% (active),58.7%,4.08% (active),-9.69% (active),
CCOc1ccccc1Cn1ccnc1CCc1c(Cl)c(O)cc(O)c1C(=O)OC,87.5%,101%,96.9%,78.9%,90.4%,98.6%,114%,93.6%,91.9%,
O=S(=O)(Nc1cc(F)cc(Cl)c1)c1ccc(-c2cnc(C3CC3)o2)cc1,52.8%,38%,45.8%,39.3%,47.7%,31.3%,-6.52% (active),23.6%,31.9%,
CCCCNC(=O)Oc1ccc(/C(=C(/C)Cc2ccc(OC)cc2)c2ccc(OCCN3CCCC3)cc2)cc1,85.2%,67.6%,72.6%,53.5%,81.2%,70.5%,59.6%,46%,34.4%,
Oc1c(Br)cc(Br)c2ccc(Cn3cc(-c4ccc(C(F)(F)F)cc4)nn3)nc12,90.9%,83.6%,71%,63.5%,99.1%,13.2%,96.8%,2.97% (active),11.3%,
